PubChem BioAssay (NCATS)
Records with an inconclusive call do not appear. A number with no mark means an inactive call. Active and inactive are the calls of the source. Unless noted, calls come from the whole dose curve.

Molecular target: Cytochrome P450 1A2 (Homo sapiens) (UniProt P05177)
Test: p450-cyp1a2 (AID 410)
Details: recombinant CYP1A2, luciferin-ME demethylation, luminescence; series mostly up to 57 µM
Method in brief: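 Luminescent readout of luciferin formed from Luciferin-ME by human CYP1A2; data normalized against complete inhibition by 57 uM furafylline. Enzyme 20nM, substrate 100uM at Km, 100mM KPO4 buffer, 60 min reaction at room temperature.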
Potency is the fitted concentration of half-maximal effect.

Sequence of Cytochrome P450 1A2 (Homo sapiens) (P05177 whole entry, looked up): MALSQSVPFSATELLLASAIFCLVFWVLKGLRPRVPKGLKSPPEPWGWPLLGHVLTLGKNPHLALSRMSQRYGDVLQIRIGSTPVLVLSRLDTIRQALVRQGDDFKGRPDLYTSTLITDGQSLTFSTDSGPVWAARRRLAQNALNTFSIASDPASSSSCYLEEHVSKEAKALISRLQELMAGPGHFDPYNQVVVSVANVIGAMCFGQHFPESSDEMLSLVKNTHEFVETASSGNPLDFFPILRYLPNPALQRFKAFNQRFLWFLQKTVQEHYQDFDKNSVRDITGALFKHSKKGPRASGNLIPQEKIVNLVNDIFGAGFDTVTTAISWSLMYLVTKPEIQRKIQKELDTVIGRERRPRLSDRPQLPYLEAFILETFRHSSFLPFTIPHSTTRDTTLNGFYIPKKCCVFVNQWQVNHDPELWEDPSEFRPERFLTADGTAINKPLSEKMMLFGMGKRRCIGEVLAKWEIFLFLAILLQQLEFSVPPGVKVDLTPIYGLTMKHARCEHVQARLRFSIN

Row | SMILES | Potency
1 | CN1CCCC[C@@H]1CCN1c2ccccc2Sc2ccc(S(C)=O)cc21 (some centres undefined) | inactive
2 | CN(Cc1ccco1)c1ccnc(-c2cccc(NS(C)(=O)=O)c2)n1 | 1.26 µM (active)
3 | Cc1cccc(CNc2ncncc2-c2ccccc2C(F)(F)F)c1 | 12.6 µM (active)
4 | COc1ccccc1-c1ccc2ncnc(N(C)C)c2c1 | 1.26 µM (active)
5 | COc1cccc(Nc2ncc3nc(C)c(=O)n(CCC#N)c3n2)c1 | 1.26 µM (active)
6 | Cn1cccc1C(=O)N1CCC2(CC1)CN(Cc1cc(C(F)(F)F)cc(C(F)(F)F)c1)C2 | 10 µM (active)
7 | COc1ccc2[nH]cc(CCNc3ncnc4ccc(-c5ccc(C(=O)N(C)C)cc5)cc34)c2c1 | 12.6 µM (active)
8 | CN(C)Cc1ccccc1-c1ccc2ncnc(NCc3ccccc3)c2c1 | 15.8 µM (active)
9 | Cc1cccc(CNc2cc(-c3ccc(C(=O)N(C)C)cc3)ncn2)c1 | 15.8 µM (active)
10 | COc1ccc2[nH]cc(CCNc3cc(-c4ccoc4)ncn3)c2c1 | 0.631 µM (active)
11 | Cc1cccc(CNc2ccnc(-c3ccc(C(=O)N(C)C)cc3)n2)c1 | 25.1 µM (active)
12 | CN(C)Cc1ccccc1-c1nc(N(C)Cc2ccco2)c2ccccc2n1 | 0.794 µM (active)
13 | Cc1cccc(CNc2nc(-c3ccoc3)nc3ccccc23)c1 | 1.26 µM (active)
14 | CNc1nc(-c2ccccc2OC)nc2ccccc12 | 0.398 µM (active)
15 | COc1ccccc1-c1cncnc1NCc1cccc(C)c1 | 5.01 µM (active)
16 | CC(=O)N1CCC2(CC1)CCN(c1ccncc1)CC2 | inactive
17 | Cc1nc2cnc(N(C)C)nc2n(Cc2cccs2)c1=O | 1.26 µM (active)
18 | c1ccc2c(Nc3ccncc3)nc(-c3ccoc3)nc2c1 | 0.158 µM (active)

Row | SMILES | Potency
19 | COCC(=O)N1CCC2(CCN(Cc3ccncc3)CC2)CC1 | 10 µM (active)
20 | CS(=O)(=O)Nc1cccc(-c2nc(N3CCOCC3)c3ccccc3n2)c1 | 5.01 µM (active)
21 | Cc1cccc(CNc2nc(-c3cccc(NS(C)(=O)=O)c3)nc3ccccc23)c1 | 15.8 µM (active)
22 | CNc1ncnc2ccc(-c3ccccc3OC)cc12 | 2.51 µM (active)
23 | N#CCCn1c(=O)cnc2cnc(N3CCNCC3)nc21 | 12.6 µM (active)
24 | CC(C)NC(=O)N1CCC2(CC1)CCN(C(=O)c1cnccn1)CC2 | inactive
25 | COc1ccc2[nH]cc(CCNc3ncnc4ccc(-c5ccccc5CN(C)C)cc34)c2c1 | 31.6 µM (active)
26 | COCCNc1nc(-c2cccc(OC)c2)nc2ccccc12 | 0.2 µM (active)
27 | CN(C)c1ccc(-c2cc(NCc3cccnc3)ncn2)cc1 | 0.398 µM (active)
28 | COc1ccc2[nH]cc(CCNc3ncncc3-c3ccccc3CN(C)C)c2c1 | 20 µM (active)
29 | Cc1ccccc1-c1nc(-n2ccnc2)c2ccccc2n1 | 0.316 µM (active)
30 | COc1ccccc1CNc1ccnc(-c2ccccc2C(F)(F)F)n1 | 10 µM (active)
31 | COc1ccccc1-c1nc(NCc2cnc(C)cn2)c2ccccc2n1 | 5.01 µM (active)
32 | COc1ncc2nc(-c3ccc(Cl)cc3)c(=O)n(-c3ccccc3)c2n1 | 1.58 µM (active)
33 | COCCNc1ncnc2ccc(-c3ccccc3CN(C)C)cc12 | 25.1 µM (active)
34 | COc1ccc(C(=O)N2CCC3(CCN(C(=O)Nc4cccc(F)c4)CC3)CC2)cc1 | inactive
35 | Cc1cccc(CNc2ccnc(-c3ccccc3CN(C)C)n2)c1 | 3.16 µM (active)

Tested on: not listed separately
Test: Cell Viability - BJ (AID 421);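 note: cells exposed to compound for 40 hours at 37 °C before readout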
Details: BJ fibroblast viability, qHTS
Method in brief: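 Luminescent ATP signal (CellTiter-Glo, 20 min at room temperature) served as the read-out of viable BJ cells after 40 hours of compound treatment. Responses were scaled between DMSO and 100 uM tamoxifen, and AC50 values were obtained by Hill modeling.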

Row | SMILES | Potency [µM]
36 | Cc1occc(=O)c1O | > 92
37 | CC1=CC(=O)CC(C)(C)C1(O)/C=C/C(C)=C\C(=O)O (centres undefined) | > 92
38 | COS(C)(=O)=O | > 92

Tested on: not listed separately
Test: Cell Viability - Jurkat (AID 426;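 active = dose-dependent loss of cell ATP signal giving a full or clear fitted curve, ranked by lower potency value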;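 note: cells exposed to compound for 40 hours at 37 °C before ATP read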)
Details: qHTS
Method in brief: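 qHTS, 1536-well; Jurkat E6-1, 5000 cells/well, complete medium; cpd 40 hr, 37 °C; CellTiter-Glo 20 min RT; luminescence. AC50 by Hill fit.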

Row | SMILES | Potency [µM]
39 | Cc1occc(=O)c1O | > 92
40 | CC1=CC(=O)CC(C)(C)C1(O)/C=C/C(C)=C\C(=O)O (centres undefined) | > 92
41 | COS(C)(=O)=O | > 92

Tested on: not listed separately
Test: Cell Viability - Hek293 (AID 427;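 active = compounds whose dose-response curve shows a full or clear partial loss of cell viability, called from curve shape rather than a numeric limit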;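 note: cells exposed to compound for 40 hours at 37 °C before reading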)
Details: qHTS
Method in brief: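 Luminescent ATP read-out (CellTiter-Glo, 20 min RT) after 40 hr compound exposure at 37 °C in complete medium. Signal normalized to DMSO (basal) and 100 uM tamoxifen (100% inhibition); concentration-response fitted with the standard Hill equation to give AC50.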

Row | SMILES | Potency [µM]
42 | Cc1occc(=O)c1O | > 92
43 | CC1=CC(=O)CC(C)(C)C1(O)/C=C/C(C)=C\C(=O)O (centres undefined) | > 92
44 | COS(C)(=O)=O | > 92
